From PubChem BioAssay
Potency and affinity values are given separately. Activity calls are given as the source filed them. Unless noted, the rule behind the calls is not given here.

target: Calcium-dependent protein kinase 1 (Plasmodium falciparum (isolate 3D7)) (UniProt P62344); test: PfCDPK1 kinase inhibitors, biochemical, TCAMS library (AID 1159585; cut-off not given, nearly all actives have IC50 up to about 0.98 µM;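 note: inhibitors leave more ATP so luminescence rises with inhibition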); conditions: recombinant PfCDPK1, Kinase-Glo ATP depletion luminescence
Sequence (P62344 whole entry, looked up): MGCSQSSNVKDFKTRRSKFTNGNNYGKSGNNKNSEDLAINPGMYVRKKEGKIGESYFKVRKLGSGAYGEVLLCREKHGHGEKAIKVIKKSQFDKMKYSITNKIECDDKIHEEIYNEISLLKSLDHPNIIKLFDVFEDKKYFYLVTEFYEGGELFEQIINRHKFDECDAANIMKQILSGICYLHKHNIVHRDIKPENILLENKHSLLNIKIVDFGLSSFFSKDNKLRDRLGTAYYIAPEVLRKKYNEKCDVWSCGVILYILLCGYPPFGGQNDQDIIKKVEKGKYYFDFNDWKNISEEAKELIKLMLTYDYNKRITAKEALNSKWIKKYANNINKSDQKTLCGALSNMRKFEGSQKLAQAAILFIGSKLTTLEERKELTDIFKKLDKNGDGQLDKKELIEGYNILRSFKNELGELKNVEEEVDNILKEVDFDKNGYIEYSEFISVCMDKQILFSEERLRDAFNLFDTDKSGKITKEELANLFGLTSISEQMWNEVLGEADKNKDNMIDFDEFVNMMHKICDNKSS

outcome, inactive:
Cc1[nH]c(C)c(-c2ccc(OCCCc3ccccn3)cc2)c(=O)c1Br
Cc1ccc2[nH]c3c(NCCN(C)C)ncnc3c2c1
Cc1cccc2[nH]c(-c3ccc(-c4cccc(NC(=O)c5cccc(C(N)=O)c5)c4)cc3)nc12
Cc1cccc(C)c1OC(=O)[C@@H](C)[C@@H](O)C1(Sc2ccccc2)CCN(C)CC1
N#Cc1ccc(-c2ccc(C(=O)NCC3CCN(CCN4CCC(c5ccc6c(c5OCC(N)=O)CCCC6)CC4)CC3)cc2)cc1
Cc1ccc(CN2CCCCC(NC(=O)c3cc4ccccc4s3)C2)cc1 (stereo not given)
CCCN(CCC)CCOc1ccc(C(O)(C#CC(O)(c2ccc(OCCN(CCC)CCC)cc2)c2cccc(Cl)c2)c2cccc(Cl)c2)cc1 (stereo not given)
CC(C#N)Cc1ccc(-c2cnc(N)c3cc(-c4ccnc(N)n4)ccc23)cc1 (stereo not given)
O=C(/C=C/c1ccc(C(F)(F)F)cc1)NCCCCCN1CCN(C(=O)Nc2ccc(F)c(Cl)c2)CC1
O=C(NCC1CCN(CCN2CCc3ccc4c(c3C2)OCO4)CC1)c1ccc(-c2ccc(C(F)(F)F)cc2)cc1
CCNc1cc(C)nc(Nc2ccc(NC(=O)c3ccco3)cc2)n1
CN(C)Cc1cccc(-c2cnc(N)c(-c3nc4ccc(S(C)(=O)=O)cc4[nH]3)c2)c1
O=c1ccc(-c2nc3cc(Cl)c(Cl)cc3n2Cc2ccc(Cl)cc2Cl)c[nH]1
CCc1c(C)nc(-n2nc(C)cc2NC(=O)c2cccc3ccccc23)[nH]c1=O
COc1ccc2c(=O)c3ccc(OC)cc3[nH]c2c1
NS(=O)(=O)c1ccccc1Nc1nc(Nc2ccc(N3CCOCC3)cc2)nc2c1CCC2
Nc1nonc1-c1nc2c(-c3cccc(Cl)c3)nccc2n1CCCNC(=O)Cc1ccc(Cl)cc1
Cc1ccc(O)c(C(=O)c2cnc3c(c2)c(-c2ccc(F)cc2)c(C#N)c(=O)n3C)c1
Cc1noc(C)c1-c1cccc(CNCc2ccc(-c3ccc(-c4nc5ccc(C(F)(F)F)cc5[nH]4)s3)cc2)c1
COc1ccc2nccc(N3CCC(O)(CCNCc4ccc5c(n4)NC(=O)CO5)CC3)c2n1
COc1ccc(NC(=O)[C@H](Cc2ccccc2)Nc2cc(C)nc(NCCN3CCCC3)n2)cc1
CCOc1cc2ncnc(Nc3cc(Cl)c(Cl)c(Cl)c3)c2cc1OCC
Cc1cccc(Nc2nccc(NCC(O)c3ccc(C(F)(F)F)cc3)n2)c1 (stereo not given)
Cn1cncc1C(=O)Nc1cccc(-c2ccc(-c3nc4ccccc4[nH]3)cc2)c1
CCN(CC)CC(O)Cc1c2ccc([N+](=O)[O-])cc2nc2cc(OC)c(OC)cc12 (stereo not given)
O=C(Nc1ccccc1F)NC1CCN(c2ccnc(Nc3ccc(F)cc3)n2)C1 (stereo not given)
O=C(NCCN1CCN(S(=O)(=O)c2ccc(OC3CCNCC3)c(Br)c2)CC1)c1ccc(Cl)c(Cl)c1
O=C(/C=C/c1ccc(Cl)c(Cl)c1)NCCCCCCN1CCCN(C(=O)Nc2ccc(Cl)c(C(F)(F)F)c2)CC1
C[C@@H](Oc1cc(-n2cnc3ccc(OCC4CCN(S(C)(=O)=O)CC4)cc32)sc1C(N)=O)c1ccccc1C(F)(F)F
c1cc(CNCC2CCCO2)cc(-c2ccc(-c3nc4ccccc4[nH]3)s2)c1 (stereo not given)
COC(=O)c1cccc(CNCc2ccc(-c3ccc(-c4nc5c(C)cccc5[nH]4)s3)cc2)c1
COc1ccc(NC(=O)NC2CCN(CCCOc3cc(C)nc4ccccc34)CC2)cc1OC
COc1cccc(NC(=O)c2ccc(NCCCN3CCC(C)CC3)c([N+](=O)[O-])c2)c1
Nc1c2ccccc2nc2cc(Cl)ccc12
COc1ccc2nccc(N3CCC(CCNCc4ccc5c(n4)NC(=O)CO5)CC3)c2n1
Cc1cc(N(C)C)nc(Nc2ccc(NC(=O)c3ccccc3C)cc2)n1
CN1CCN(c2cc(NC(=O)c3ccc(-c4ccc(Cl)cc4)cc3)ccc2Cl)CC1
Oc1ccc(CCNc2nc(N/N=C/C=C/c3ccc(Cl)cc3)nc(N3CCNCC3)n2)cc1
COc1ccc2nccc(N3CCC(SCCNCc4cc5c(cn4)OCCO5)C3)c2n1 (stereo not given)
COc1ccc2nccc([C@@H](O)CN3CCC(NCc4ccc5c(c4)NC(=O)CO5)CC3)c2c1

target: Plasmodium falciparum protein kinase 6 (PK6, PF3D7_1337100) (UniProt Q8IDW1); test: PfPK6 kinase inhibitors, biochemical, TCAMS library (AID 1159586); conditions: recombinant PfPK6, Kinase-Glo ATP depletion luminescence
Sequence (Q8IDW1 1-305): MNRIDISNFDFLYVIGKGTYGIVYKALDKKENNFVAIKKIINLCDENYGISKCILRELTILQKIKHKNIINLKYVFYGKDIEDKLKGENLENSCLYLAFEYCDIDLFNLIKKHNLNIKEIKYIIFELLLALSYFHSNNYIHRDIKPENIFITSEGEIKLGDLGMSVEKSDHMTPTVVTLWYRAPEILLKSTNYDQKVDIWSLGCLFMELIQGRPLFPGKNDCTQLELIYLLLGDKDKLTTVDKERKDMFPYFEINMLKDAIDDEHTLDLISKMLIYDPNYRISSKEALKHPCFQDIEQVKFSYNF

outcome, inactive:
Cc1[nH]c(C)c(-c2ccc(OCCCc3ccccn3)cc2)c(=O)c1Br
Cc1ccc2[nH]c3c(NCCN(C)C)ncnc3c2c1
Cc1cccc2[nH]c(-c3ccc(-c4cccc(NC(=O)c5cccc(C(N)=O)c5)c4)cc3)nc12
Cc1cccc(C)c1OC(=O)[C@@H](C)[C@@H](O)C1(Sc2ccccc2)CCN(C)CC1
N#Cc1ccc(-c2ccc(C(=O)NCC3CCN(CCN4CCC(c5ccc6c(c5OCC(N)=O)CCCC6)CC4)CC3)cc2)cc1
Cc1ccc(CN2CCCCC(NC(=O)c3cc4ccccc4s3)C2)cc1 (stereo not given)
CCCN(CCC)CCOc1ccc(C(O)(C#CC(O)(c2ccc(OCCN(CCC)CCC)cc2)c2cccc(Cl)c2)c2cccc(Cl)c2)cc1 (stereo not given)
CC(C#N)Cc1ccc(-c2cnc(N)c3cc(-c4ccnc(N)n4)ccc23)cc1 (stereo not given)
O=C(/C=C/c1ccc(C(F)(F)F)cc1)NCCCCCN1CCN(C(=O)Nc2ccc(F)c(Cl)c2)CC1
O=C(NCC1CCN(CCN2CCc3ccc4c(c3C2)OCO4)CC1)c1ccc(-c2ccc(C(F)(F)F)cc2)cc1
CCNc1cc(C)nc(Nc2ccc(NC(=O)c3ccco3)cc2)n1
CN(C)Cc1cccc(-c2cnc(N)c(-c3nc4ccc(S(C)(=O)=O)cc4[nH]3)c2)c1
O=c1ccc(-c2nc3cc(Cl)c(Cl)cc3n2Cc2ccc(Cl)cc2Cl)c[nH]1
CCc1c(C)nc(-n2nc(C)cc2NC(=O)c2cccc3ccccc23)[nH]c1=O
COc1ccc2c(=O)c3ccc(OC)cc3[nH]c2c1
NS(=O)(=O)c1ccccc1Nc1nc(Nc2ccc(N3CCOCC3)cc2)nc2c1CCC2
Nc1nonc1-c1nc2c(-c3cccc(Cl)c3)nccc2n1CCCNC(=O)Cc1ccc(Cl)cc1
Cc1ccc(O)c(C(=O)c2cnc3c(c2)c(-c2ccc(F)cc2)c(C#N)c(=O)n3C)c1
Cc1noc(C)c1-c1cccc(CNCc2ccc(-c3ccc(-c4nc5ccc(C(F)(F)F)cc5[nH]4)s3)cc2)c1
COc1ccc2nccc(N3CCC(O)(CCNCc4ccc5c(n4)NC(=O)CO5)CC3)c2n1
COc1ccc(NC(=O)[C@H](Cc2ccccc2)Nc2cc(C)nc(NCCN3CCCC3)n2)cc1
CCOc1cc2ncnc(Nc3cc(Cl)c(Cl)c(Cl)c3)c2cc1OCC
Cc1cccc(Nc2nccc(NCC(O)c3ccc(C(F)(F)F)cc3)n2)c1 (stereo not given)
Cn1cncc1C(=O)Nc1cccc(-c2ccc(-c3nc4ccccc4[nH]3)cc2)c1
CCN(CC)CC(O)Cc1c2ccc([N+](=O)[O-])cc2nc2cc(OC)c(OC)cc12 (stereo not given)
O=C(Nc1ccccc1F)NC1CCN(c2ccnc(Nc3ccc(F)cc3)n2)C1 (stereo not given)
O=C(NCCN1CCN(S(=O)(=O)c2ccc(OC3CCNCC3)c(Br)c2)CC1)c1ccc(Cl)c(Cl)c1
O=C(/C=C/c1ccc(Cl)c(Cl)c1)NCCCCCCN1CCCN(C(=O)Nc2ccc(Cl)c(C(F)(F)F)c2)CC1
C[C@@H](Oc1cc(-n2cnc3ccc(OCC4CCN(S(C)(=O)=O)CC4)cc32)sc1C(N)=O)c1ccccc1C(F)(F)F
c1cc(CNCC2CCCO2)cc(-c2ccc(-c3nc4ccccc4[nH]3)s2)c1 (stereo not given)
COC(=O)c1cccc(CNCc2ccc(-c3ccc(-c4nc5c(C)cccc5[nH]4)s3)cc2)c1
COc1ccc(NC(=O)NC2CCN(CCCOc3cc(C)nc4ccccc34)CC2)cc1OC
COc1cccc(NC(=O)c2ccc(NCCCN3CCC(C)CC3)c([N+](=O)[O-])c2)c1
Nc1c2ccccc2nc2cc(Cl)ccc12
COc1ccc2nccc(N3CCC(CCNCc4ccc5c(n4)NC(=O)CO5)CC3)c2n1
Cc1cc(N(C)C)nc(Nc2ccc(NC(=O)c3ccccc3C)cc2)n1
CN1CCN(c2cc(NC(=O)c3ccc(-c4ccc(Cl)cc4)cc3)ccc2Cl)CC1
Oc1ccc(CCNc2nc(N/N=C/C=C/c3ccc(Cl)cc3)nc(N3CCNCC3)n2)cc1
COc1ccc2nccc(N3CCC(SCCNCc4cc5c(cn4)OCCO5)C3)c2n1 (stereo not given)
COc1ccc2nccc([C@@H](O)CN3CCC(NCc4ccc5c(c4)NC(=O)CO5)CC3)c2c1
